This is a sample that favours compounds with a hit; in the whole collection about 6.7% have one here.
Pf Dd2 growth: P. falciparum Dd2 growth inhibitors, primary screen, SYBR Green fluorescence, single dose replicates; 72 h; stronger effect = lower value; activity change, % at 10 µM; 2.3% of 94,000 active; in the data active = activity change below about -80%; inconclusive = no clear call, values can overlap the other calls
T cruzi growth-1: T. cruzi intracellular proliferation inhibitors, primary screen, cell-based, beta-gal Tulahuen parasites, NIH3T3 host, luminescence; T. cruzi beta-gal in NIH3T3, GalScreen luminescence, 90 h; 5.9% of 77,000 active; AID 624255, 2012; inhibition, % at 8.34 µM;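 active = mean inhibition above about 93%, with at least 55% of replicates each passing it, limit read from the data, passing the limit was not always enough; inconclusive = only one of those two conditions holds; inactive = neither condition holds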
C diff growth: C. difficile growth inhibitors, primary screen, HTS. Clostridium difficile clinical isolate growth, OD600, 24 h; stronger effect = lower value. growth activity, negative = inhibition, % at 16 µg/mL (by protocol). 0.25% of 86,000 active. AID 1259249, 2017;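 active = mean growth activity at or below -80% and every replicate also at or below -80%; inconclusive = mean at or below -80% but some replicate above -80%; inactive = mean growth activity above -80%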;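 note: 0% = DMSO wells and -100% = levofloxacin 16 µg/mL wells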
T cruzi growth-2: T. cruzi intracellular proliferation inhibitors, confirmation, cell-based, NIH3T3 host, beta-gal parasite, luminescence, cherry-pick; T. cruzi beta-gal in NIH3T3, GalScreen luminescence, 90 h; AID 651739, 2012; inhibition, % at 8.35 µM; shares compounds with T cruzi growth-1; 72% of 5,600 active;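 active = mean replicate inhibition above about 95% and at least 55% of replicates individually reaching it, limit read from the data; inconclusive = only one of the two criteria is met; inactive = neither criterion is met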
T cruzi growth-3: inhibitors of intracellular T. cruzi replication, confirmation, NIH3T3 host cells, beta-gal parasites, cherry-pick, set 2. shares compounds with T cruzi growth-1. T. cruzi beta-gal in NIH3T3, GalScreen luminescence, 90 h. inhibition, % at 2.09 µM. 21% of 5,600 active. AID 651740, 2012;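 active = mean inhibition above about 95%, with at least 55% of replicates also reaching it, limit read from the data; inconclusive = meets just one of the two conditions; inactive = meets neither condition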;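 note: plate controls were neutral control median for no effect and positive control median for full effect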
NIH3T3 tox: cytotoxicity in mouse NIH/3T3 fibroblasts, confirmation, cytotoxicity control for T. cruzi proliferation inhibitor project, cell-based, cherry-pick, single point; shares compounds with T cruzi growth-1; NIH/3T3 viability, CellTiter-Glo ATP luminescence, 90 h; cytotoxicity (signal decrease), % at 8.35 µM; 14% of 5,600 active; AID 651742, 2012;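 active = mean signal decrease across replicates above about 35% based on untreated-well scatter, with enough replicates individually passing, limit read from the data; inconclusive = no rule stated though some were filed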;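 note: 0% = median of neutral control wells and 100% = median of positive control wells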
3T3 cytotox 2: NIH/3T3 fibroblast cytotoxicity, confirmation, cytotoxicity control, cell-based, cherry-pick, single point, set 2; shares compounds with T cruzi growth-1; NIH/3T3 viability, CellTiter-Glo ATP luminescence, 90 h; inhibition, % at 24.9 µM; 56% of 5,600 active; AID 651744, 2012;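 active = mean loss of cell viability signal at or above a set limit, and enough replicates individually reaching it; inconclusive = meets only the mean limit or only the replicate share; inactive = meets neither condition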;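 note: 0% = median of neutral control wells and 100% = median of positive control wells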
* marks the source's active call; other numbers are inactive results; ? = inconclusive; . = not tested or not shown.

SMILES | Pf Dd2 growth | T cruzi growth-1 | C diff growth | T cruzi growth-2 | T cruzi growth-3 | NIH3T3 tox | 3T3 cytotox 2
COCC(=O)N1[C@@H](C#N)[C@@H](c2ccc(C#CCC3CCCC3)cc2)[C@@H]1CO | -21 | ? | 2 | 99* | 90 | 17 | 103*
CO[C@H](CN(C)S(=O)(=O)c1ccc(F)cc1)[C@H](C)CN([C@H](C)CO)S(=O)(=O)c1cccc(Cl)c1 | -19 | 101* | . | 88 | . | 29 | 55*
C[C@@H]1CCCCO[C@@H](CN(C)S(=O)(=O)c2ccc(Cl)cc2)[C@@H](C)CN([C@H](C)CO)C(=O)c2cc(NC(=O)CCCCCC(=O)Nc3ccccc3N)ccc2O1 | -78 | 9 | . | . | . | . | .
O=C(C[C@H]1CC[C@@H]2[C@H](COC[C@@H](O)CN2C(=O)c2ccncc2)O1)NC1CCC1 | 10 | 97* | 8 | -30 | -32 | -11 | -14
C/C=C/c1ccc([C@@H]2[C@H](CN(C)S(=O)(=O)c3ccccc3)N[C@@H]2CO)cc1 | -48 | 108* | 5 | 47 | 25 | -10 | 37*
C[C@@H]1CN([C@@H](C)CO)C(=O)Cc2cc(NC(=O)c3ccncc3)ccc2O[C@H]1CN(C)Cc1ccc(-c2ccccc2)cc1 | -66 | 109* | 6 | 104* | 111* | 28 | 103*
C[C@H](CO)N1C[C@H](C)[C@H](CN(C)C(=O)C2CCCCC2)OCCCC[C@H](C)Oc2ccc(NS(=O)(=O)c3cccs3)cc2C1=O | -47 | 115* | 10 | 82 | 45 | 7 | 10
COc1ccc(S(=O)(=O)N2CCCCN3[C@@H](CO)[C@H](c4ccc(-c5cccnc5)cc4)[C@@H]3C2)cc1 | -23 | 79 | -12 | . | . | . | .
O=C(Nc1cccc(F)c1)N1CCCCN2[C@H](CO)[C@H](c3ccc(-c4ccccc4F)cc3)[C@@H]2C1 | 8 | 107* | 17 | 96* | 91 | 19 | 59*
C[C@H](CO)N1C[C@H](C)[C@@H](CN(C)Cc2ccc(-c3ccccc3)cc2)Oc2ccc(NC(=O)C3CC3)cc2CC1=O | -19 | 105* | 10 | 106* | 77 | 10 | 105*
C[C@@H]1CCCCO[C@H](CN(C)C(=O)C2CCCCC2)[C@@H](C)CN([C@H](C)CO)C(=O)c2cc(NC(=O)Nc3ccc(C(F)(F)F)cc3)ccc2O1 | -42 | 120* | 14 | 105* | 87 | 10 | ?
C[C@@H]1CCCCO[C@H](CN(C)C(=O)Cc2ccccc2)[C@@H](C)CN([C@@H](C)CO)C(=O)c2cc(NC(=O)Nc3ccccc3)ccc2O1 | -74 | 92 | . | . | . | . | .
CNC[C@H]1OCCCC[C@@H](C)Oc2ccc(NC(=O)Nc3ccc(F)cc3)cc2C(=O)N([C@H](C)CO)C[C@@H]1C | 18 | 14 | 3 | . | . | . | .
C[C@@H]1CCCCO[C@H](CN(C)S(=O)(=O)c2ccccc2)[C@@H](C)CN([C@@H](C)CO)C(=O)c2cc(NC(=O)NC3CCCCC3)ccc2O1 | -79 | . | -5 | . | . | . | .
CN1C(=O)c2cc(NS(C)(=O)=O)ccc2OC[C@H]2O[C@H](CC(=O)O)CC[C@H]21 | 2 | -14 | -2 | . | . | . | .
CCS(=O)(=O)N1CC2(C1)[C@@H](c1ccccc1)[C@@H](CO)N2C(=O)C1CCCC1 | 4 | . | 2 | . | . | . | .
O=C(C[C@H]1C[C@H]2c3cc(NC(=O)c4ccc5c(c4)OCO5)ccc3O[C@H]2[C@@H](CO)O1)NCc1ccc(Cl)cc1 | -25 | 1 | 3 | . | . | . | .
CO[C@@H]1CN(C)C(=O)c2ccc(NC(=O)Nc3cccc(F)c3)cc2OC[C@@H](C)N(C(=O)C2CC2)C[C@@H]1C | . | -43 | . | . | . | . | .
COc1ccc(-c2ccc([C@H]3[C@@H](CO)N4C(=O)CN(Cc5ccc(F)cc5)C[C@@H]34)cc2)cc1 | -31 | . | 3 | . | . | . | .
CCC(=O)N[C@H]1CC[C@H](CCNC(=O)Nc2ccc(C(F)(F)F)cc2)O[C@@H]1CO | -24 | 63 | . | . | . | . | .
Cc1ccc(S(=O)(=O)N(C)C[C@H]2OCCCC[C@@H](C)Oc3ccc(NC(=O)CCC(F)(F)F)cc3C(=O)N([C@H](C)CO)C[C@@H]2C)cc1 | 4 | . | . | . | . | . | .
O=S(=O)(N[C@H]1CC[C@@H](CCn2cc(-c3cccnc3)nn2)O[C@@H]1CO)c1ccc(F)cc1 | 8 | -11 | 1 | . | . | . | .
O=C(c1cccc(F)c1)N1CC[C@@H]2[C@H]1c1cc(C#Cc3ccc(F)cc3)ccc1N[C@@H]2CO | 0 | 114* | 41 | 108* | 91 | -2 | 79*
C[C@H]1CN([C@@H](C)CO)C(=O)c2cc(/C=C/c3ccccc3)cnc2O[C@@H]1CN(C)Cc1ccncc1 | -32 | 85 | 0 | . | . | . | .
Cc1noc(C)c1NC(=O)Nc1ccc2c(c1)C(=O)N(C)[C@@H]1CC[C@@H](CC(=O)N[C@H]3CCN(Cc4ccccc4)C3)O[C@H]1CO2 | 8 | 102* | -5 | 17 | -25 | -1 | -1
SMILES | Pf Dd2 growth | T cruzi growth-1 | C diff growth | T cruzi growth-2 | T cruzi growth-3 | NIH3T3 tox | 3T3 cytotox 2
COc1ccccc1-c1cnc2c(c1)C(=O)N([C@H](C)CO)C[C@H](C)[C@H](CN(C)C(C)=O)O2 | 52 | ? | -4 | 35 | 2 | 19 | -6
CN(C)C(=O)c1ccc(-c2ccc3c(c2)[C@@H]2[C@@H](CCN2S(=O)(=O)c2cn(C)cn2)[C@@H](CO)N3)cc1 | -12 | 76 | -13 | . | . | . | .
CN1C(=O)c2cc(NC(=O)c3cccs3)ccc2OC[C@H]2O[C@H](CC(=O)N3CCCCC3)CC[C@H]21 | -6 | 85 | -3 | . | . | . | .
C[C@H](CO)N1C[C@H](C)[C@@H](CN(C)Cc2ccccc2)Oc2cc(C3=CCCC3)ccc2S1(=O)=O | -46 | 93 | 10 | . | . | . | .
N#Cc1ccc(-c2ccc3c(c2)[C@@H]2[C@@H](CCN2C(=O)c2ccncc2)[C@H](CO)N3)cc1 | -11 | 77 | -7 | . | . | . | .
C[C@H](CO)N1C[C@H](C)[C@@H](CN(C)Cc2ccc(C(F)(F)F)cc2)Oc2ccc(NC(=O)c3ccncc3)cc2CC1=O | -7 | 96* | -10 | 105* | 33 | 14 | 59*
CC(C)CC#Cc1ccc2c(c1)O[C@H](CN(C)S(=O)(=O)c1ccc(F)cc1)[C@H](C)CN([C@H](C)CO)S2(=O)=O | -59 | . | 5 | . | . | . | .
C[C@@H]1CN([C@H](C)CO)S(=O)(=O)c2ccc(-c3cccnc3)cc2O[C@H]1CN(C)C(=O)c1cccc(F)c1 | -23 | 20 | 1 | . | . | . | .
CCc1cnc(N2[C@H](C#N)[C@H](c3ccc(C#CC(C)C)cc3)[C@H]2CO)s1 | -13 | 107* | -12 | 98* | 108* | 16 | 26*
O=C(Nc1ccc2c(c1)[C@@H]1C[C@H](CC(=O)N3CCOCC3)O[C@H](CO)[C@@H]1O2)C1CCC1 | 12 | 14 | 1 | . | . | . | .
N#Cc1cccc(-c2ccc([C@@H]3[C@@H](CO)N4CCCCN(C(=O)Nc5ccc(F)cc5)C[C@H]34)cc2)c1 | -8 | 93 | 1 | . | . | . | .
